High-throughput results deposited in PubChem by National Center for Advancing Translational Sciences (NCATS).
S2 tox – reduces viability in counter-screen for ATXN expression inhibitors | 400,000 tested, 0.49% active | Potency, µM (titrated, usually from 56.7 µM), hits mostly cytotoxic | S2 cells (HEK-293 line with an ATXN2-luciferase reporter) viability, CellTiter-Fluor protease fluorescence, 24 h | AID 651635; note: nearly all actives have a fitted effect of over 40% in size
Nrf2 block – inhibitors of Nrf2 signaling; A549 ARE-Fluc reporter, luciferase luminescence, 18-24 h; Potency, µM (series often up to 46 µM), without a hit: at the top dose activity change, negative = inhibition, hits mostly inhibitors; 360,000 tested, 2.1% active; note: % is set by controls: 0 for no effect and ±100 for the full control effect; nearly all actives have a fitted effect of over 60% in size
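Reporter: ARE-Fluc in A549. Exposure: 18-24 h, 37 °C, 5% CO2, 5% FBS OPTI-MEM. Readouts: fluorescent cytotoxicity (CellTiter-Fluor), then luminescent Nrf2 signal after BugLite.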
A549 tox – kills or reduces viability of A549 cells in Nrf2 counter-screen | Potency, µM (top dose mostly 46 µM), without a hit: at the highest dose activity change, negative = cytotoxicity, most hits filed as inhibitors | A549 ARE-Fluc cells, CellTiter-Fluor viability, 18-24 h | AID 504648 | 390,000 tested, 0.16% active; note: % is set by controls: 0 for no effect and ±100 for the full control effect
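A549 ARE-Fluc cells in 5% FBS OPTI-MEM, 5000 cells/well, rested 2 h then exposed to compounds in concentration-response for 18-24 h at 37 °C. Viability by CellTiter-Fluor fluorescence (Ex 405/Em 525) after 30 min; luciferase luminescence (BugLite, 15 min, RT) read afterwards.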
ATXN2 expr inh – reduces ATXN2 reporter expression in HEK-293 cells | Potency, µM (doses to about 57 µM), for the others: top-dose activity change, negative = inhibition, usual class: inhibitors | HEK-293 ATXN2-luciferase reporter, luminescence, 24 h | 360,000 tested, 0.72% active | AID 1745845; note: % is set by controls: 0 for no effect and ±100 for the full control effect; nearly all actives have a fitted effect of over 55% in size
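qHTS (up to 57 uM final) was run with 24 h compound exposure of reporter cells at 37 °C. Each well was multiplexed: SteadyGlo luminescence measured ATXN2-luciferase expression after a fluorogenic Gly-Phe-AFC viability readout (25 uM final).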
TGFb inhibitor – TGF-b pathway inhibition. AID 588855. HepG2 CAGA-GFP TGF-b/SMAD3 reporter, GFP fluorescence, 18 h; TGF-beta stimulated, 500 pg/mL final. Potency, µM (doses to about 46.1 µM), for inactives: at the top dose activity, negative = inhibition, most hits filed as inhibitors. 410,000 tested, 1.2% active; note: % is set by controls: 0 for no effect and ±100 for the full control effect; nearly all actives have a fitted effect of over 65% in size
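Per well, imaged GFP fluorescence of HEPG2 CAGA-GFP cells gives the signal; cells get compound, then TGF-beta (500 pg/mL final), 18 h at 37 degrees C; %Activity versus -TGF-beta and +DMSO controls.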
HepG2 tox-1 – counter-screen for TGF-b inhibitors: cytotoxicity in HepG2 cells; HepG2 CAGA-GFP viability, ATP luminescence, 18 h; Potency, µM (doses to about 46.1 µM), for the others: at the highest dose activity change, negative = cytotoxicity, hits mostly cytotoxic; 410,000 tested, 0.76% active
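CellTiter-Glo luminescence gave cytotoxicity after 18 hours at 37 degrees C. The cells were HepG2 CAGA-GFP in 1% FBS DMEM, stimulated with 500 pg/mL TGF-beta after compound addition. %Activity was normalised to no-cell wells (complete cell-killing) and DMSO (no toxicity), and curves were fitted and classified.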
TGFb confirm – TGF-b pathway inhibition, cherry-pick retest | shares compounds with TGFb inhibitor | HepG2 CAGA-GFP TGF-b reporter, GFP fluorescence, 18 h; cells stimulated with TGF-beta, 500 pg/mL | Potency, µM (series often up to 46.1 µM), inactives show at the highest dose activity, negative = inhibition, actives largely listed as inhibitors | 1,600 tested, 63% active | AID 720534; note: % is set by controls: 0 for no effect and ±100 for the full control effect; nearly all actives have a fitted effect of over 65% in size
HepG2 tox-2 – counter-screen for TGF-b inhibitors: cytotoxicity in HepG2 cells; 1,600 tested, 27% active; AID 720535; Potency, µM (highest dose often 46.1 µM), for the others: at the highest dose activity, negative = cytotoxicity, actives largely listed as inhibitors; shares compounds with TGFb inhibitor; HepG2 CAGA-GFP viability, ATP luminescence, 18 h; cells stimulated with TGF-beta, 500 pg/mL; note: % is set by controls: 0 for no effect and ±100 for the full control effect; nearly all actives have a fitted effect of over 70% in size
TGFb CCL64 inh – TGF-b inhibition, CCL64 orthogonal assay. Potency, µM (doses to about 46.1 µM), for the others: top-dose activity, negative = inhibition, hits mostly inhibitors. 1,600 tested, 41% active. CCL64 CAGA-GFP reporter, TGF-b stimulated, GFP fluorescence, 18 h. shares compounds with TGFb inhibitor. AID 720536; note: nearly all actives have a fitted effect of over 65% in size
COP TGFb inh – blocks TGF-b signaling in HepG2 COP reporter; 1,600 tested, 3% active; HepG2 COP-GFP TGF-b reporter, GFP fluorescence, 18 h; cells stimulated by added recombinant TGF-beta; shares compounds with TGFb inhibitor; Potency, µM (titrated, usually from 46.1 µM), for the others: at the top dose activity, negative = inhibition, most hits filed as inhibitors; AID 720537; note: nearly all actives have a fitted effect of over 70% in size
* = called active by the depositor; i = inactive; ? = inconclusive; · = no result given. Compounds with a hit are over-represented: about 3.8% of the library has one in this group of screens. Calls come from the whole dose curve; as a rule, active = well fitted curve in the direction sought with a large enough effect; inconclusive = small, poorly fitted or top-dose-only effect, or another doubt; inactive = no such curve, though single readings can be large; an effect the other way counts as inactive or inconclusive. Potency is the fitted concentration of half-maximal effect.

SMILES	S2 tox	Nrf2 block	A549 tox	ATXN2 expr inh	TGFb inhibitor	HepG2 tox-1	TGFb confirm	HepG2 tox-2	TGFb CCL64 inh	COP TGFb inh
Cc1ccccc1Cn1ccc(NC(=O)c2cnn3c2NC(c2ccccc2)CC3C(F)(F)F)n1 (centres undefined)	i	?	?	-1%	7.9µM*	-39%	?	?	23µM*	40%
COc1ccc(CCCc2nnc(SCC(=O)NN)o2)cc1	i	0%	-1%	-8%	-19%	-8%	·	·	·	·
OCC1OC(n2ccc3c(NO)ncnc32)C(O)C1O (centres undefined)	?	?	2.1µM*	?	0.28µM*	0.5µM*	1.2µM*	0.58µM*	1.3µM*	40%
c1ccc(-c2nc3nonc3nc2-c2ccccc2)cc1	?	?	-1%	?	8.9µM*	10µM*	15µM*	?	?	?
O=C(CSc1nnc(COc2cccc3cccnc23)o1)N1CCc2ccccc21	i	?	-6%	-29%	?	-37%	?	?	-28%	39%
COc1cccc(CN(C(=O)Cc2c[nH]c3ccccc23)C(C(=O)NC2CCCCC2)c2ccc(C)o2)c1 (centres undefined)	?	21µM*	?	?	16µM*	-11%	26µM*	?	?	23%
CC(=O)Nc1ccc(S(=O)(=O)N2CCN(CC(O)COc3ccc4ccccc4c3)CC2)cc1 (centres undefined)	?	?	-19%	?	?	-18%	26µM*	-29%	-3%	7%
O=C(NCc1ccncc1)c1cc(-c2ccc(Cl)cc2)oc1C(F)(F)F	?	?	-2%	·	?	-66%	·	·	·	·
CCN(C[C@H]1N[C@@](Cc2ccccc2)(C(=O)OC)[C@H]2C(=O)N(Cc3ccccc3)C(=O)[C@@H]12)C(=O)Nc1ccc(C)cc1	?	-20%	-15%	-9%	?	-13%	15µM*	-14%	?	13%
CCC(C)Sc1cccc(-c2nc3cc(C)ccn3c2NCc2ccccc2)c1 (centres undefined)	?	-16%	-18%	?	16µM*	-1%	?	?	16µM*	51%
COc1ccc([C@H]2CC(=O)C=C(c3ccc(Cl)c(C(F)(F)F)c3)C2)cc1	i	6%	4%	-2%	8.9µM*	-37%	?	?	?	14%
c1ccc(CNc2ncnc3sccc23)cc1	i	10%	-6%	·	-23%	-38%	·	·	·	·
